This is a sample that favours compounds with a hit; in the whole collection about 2.9% have one here.
KLK7 zymogen act: activates the human kallikrein-7 zymogen; P49862; purified proKLK7, EDANS-DABCYL substrate fluorescence; 100% is mature enzyme control, 0% vehicle; activation, % at 7 µM; 370,000 compounds, 0.9% hits;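 active = activation above the mean of all tested compounds plus 3 SD, computed per campaign excluding outliers beyond control limits, cut at about 13% in these data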
PLC-beta3 inh: blocks human PLC-beta3 enzyme activity; Purified PLC-beta3, fluorogenic substrate, fluorescence; inhibition, % at 12.2 µM; AID 720704; 370,000 compounds, 0.18% hits; in the data active = inhibition above about 11%
PLCg1 inh: blocks human PLC-gamma1 enzyme activity; P19174; purified PLC-gamma1, fluorogenic substrate, fluorescence; inhibition, % at 12.2 µM; 370,000 compounds, 0.84% hits; in the data active = inhibition above about 9.5%
ADAM10 inh: inhibitors of human ADAM10. recombinant ADAM10, EDANS/DABCYL FRET peptide cleavage, 3 h. inhibition, % at 7 µM. 370,000 compounds, 0.62% hits. O14672;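 active = inhibition above a per-campaign cutoff equal to the mean of compounds falling between control-based bounds plus 3 SD, cut at about 20% in these data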
ADAM17 inh: ADAM17 inhibition, QFRET primary screen. 370,000 compounds, 0.83% hits. recombinant ADAM17, EDANS/DABCYL FRET peptide cleavage. inhibition, % at 6.95 µM. AID 720648;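 active = inhibition above the mean of compounds lying between control limits plus 3 SD, set per campaign, cut at about 8.5% in these data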
Numbers stand for hits; - = inactive; . = no result given.

SMILES	KLK7 zymogen act	PLC-beta3 inh	PLCg1 inh	ADAM10 inh	ADAM17 inh
CCN(CC)C(=O)CC[C@@H]1CC[C@]2(CCCN(S(C)(=O)=O)C2)O1	-	-	-	-	-
COc1ccccc1C(=O)Nc1nc2cc3c(cc2s1)OCO3	-	-	-	-	-
CC[C@]12c3[nH]c4ccc(OC)cc4c3CCN1C(=O)C(CC(=O)NCCCn1ccnc1)C[C@@H]2C(=O)N1CCN(C(=O)C2CC2)CC1 (stereo partly drawn)	-	-	-	-	-
CCN(CC)CCNC(=O)c1cc2c(-c3ccc(Cl)cc3)nn(C)c2s1	17	-	-	-	-
CC(C)N1CCN(c2ccc(OC[C@H]3CO[C@](Cn4cncn4)(c4ccc(Cl)cc4Cl)O3)cc2)CC1	-	-	-	-	-
COc1cccc(OC)c1OCCCCCCN1CCN(C)CC1	-	-	13	-	-
COc1ccc(N2C(=O)c3n[nH]c(C)c3C2c2cccc(C(F)(F)F)c2)cc1 (stereo not drawn)	-	-	-	-	-
Cc1cc(C)n2nc(C(=O)OCC(=O)NC3CCS(=O)(=O)C3)nc2n1 (stereo not drawn)	-	-	-	-	-
C/C=C/C=C/C(=O)N1C[C@H](C)N(C)C[C@H]1C	-	-	-	-	-
CSc1ccc(CN(C)C(=O)CN2C(=O)NC3(CCCC3)C2=O)cc1	-	-	-	-	-
CC(C)C[C@@H](CN1CCC[C@@H]1CN1C(=O)C(=O)NC[C@@H]1Cc1ccccc1)N1C[C@H](Cc2ccccc2)N(CC2CCCCCC2)C(=O)C1=O	-	13	-	-	-
C[C@H]1CN([C@@H](C)CO)C(=O)c2cccc(NC(=O)Nc3ccc(C(F)(F)F)cc3)c2O[C@@H]1CN(C)C(=O)Nc1ccc(F)cc1	-	-	-	23	-
COc1ccc(NC(=O)Nc2ccc3c(c2)C(=O)N([C@H](C)CO)C[C@H](C)[C@@H](CN(C)Cc2ccc(Cl)c(Cl)c2)OCCCC[C@@H](C)O3)cc1	-	-	-	21	-
CC(=O)N1CCC(C(=O)N2c3ccccc3N=C(c3ccc4c(c3)OCO4)C2C(=O)NCc2ccccc2)CC1 (stereo not drawn)	-	-	-	-	-
CCCN1CCCCC(NC(=O)c2ccc(C)cc2C)C1=O (stereo not drawn)	-	-	-	-	-
CSc1ccc(CN(C)C(=O)COc2ccc(C(=O)c3ccccc3)cc2)cc1	-	-	-	-	-
C/C(=N\OC(=O)NC(C)C)c1sc(-c2ccc(Cl)cc2)nc1C	-	-	-	-	-
COC(=O)C[C@@H]1CC[C@@H]2[C@H](COc3ccc(NC(=O)c4ccc5c(c4)OCO5)cc3C(=O)N2C)O1	-	-	-	-	-
Cc1cccn2c(=O)c3cc(C(=O)NCc4ccco4)c(=N)n(CCc4ccccc4)c3nc12	18	-	-	-	-
O=C(NC12CC3CC(CC(C3)C1)C2)c1cnccn1	-	-	-	-	-
CCOc1ccc(NCc2nc3ccccc3n2CCOc2ccccc2)cc1	-	-	-	30	-
COc1ccc(S(=O)(=O)N(C)C[C@H]2Oc3ccc(NC(=O)Nc4ccc(C(F)(F)F)cc4)cc3C(=O)N([C@H](C)CO)C[C@@H]2C)cc1	-	-	-	29	12
O=C(Nc1cc(Sc2ccccn2)cc([N+](=O)[O-])c1)c1cccc(F)c1	-	-	-	-	11
COC(=O)c1ccc(Oc2nc(NC(C)C)nc(N(C)C)n2)cc1	-	15	-	-	-
C#CCN(C[C@@H]1[C@@H](OC(=O)Nc2cccs2)[C@@H](OC(=O)Nc2cccs2)Cn2c(=O)ccc(=O)n21)S(=O)(=O)c1ccc(C)cc1	-	-	-	-	10
SMILES	KLK7 zymogen act	PLC-beta3 inh	PLCg1 inh	ADAM10 inh	ADAM17 inh
CC(C)C[C@H]1CN([C@@H](Cc2ccc(O)cc2)CN2CCC[C@@H]2CN2C(=O)C(=O)NC[C@@H]2Cc2ccccc2)C(=O)C(=O)N1CC1CCCCC1	-	-	13	-	-
CCc1nnc(NC(=O)C2CCCN(c3nc4ccccc4s3)C2)s1 (stereo not drawn)	-	-	11	-	-
CN(C1CCCCC1)S(=O)(=O)c1ccc(NC(=O)c2ccc(Br)o2)cc1	-	-	-	20	-
Cc1nc(Nc2ccc(S(N)(=O)=O)cc2)sc1-c1ccccc1	-	-	-	-	-
COc1ccc(C)cc1NC(=O)c1nnn(Cc2cc(C)ccc2C)c1N	-	-	-	-	-
CCOC(=O)c1c(C)[nH]c(N=Nc2ccc(C)cc2)c1C	-	-	-	-	15
CN1CCNC(=O)C1CC(=O)O (stereo not drawn)	-	-	-	-	-
C[C@H](CO)N1C[C@H](C)[C@@H](CN(C)C(=O)Nc2ccc(C(F)(F)F)cc2)Oc2ccc(NC(=O)Nc3ccc(C(F)(F)F)cc3)cc2C1=O	-	-	-	26	13

Bioassay records: PubChem, The Scripps Research Institute Molecular Screening Center
